Inconclusive results are not listed. Active and inactive are the calls of the source. Unless noted, calls come from the whole dose curve.
Columns and labels:
[1] = Nuclear factor erythroid 2-related factor 2/antioxidant responsive element (Nrf2/ARE) small molecule agonists: qHTS cell viability counter screen in human keratinocytes (AID 1919968; active = well fitted curve in the direction sought with a large enough effect in the repeat runs; an effect the other way counts as inactive or inconclusive; note: nearly all actives have a fitted effect of over 55% in size)
In short: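 Seed 1,500 KeratinoSens cells per well, then incubate 5 h at 37 C/5% CO2. Add compounds in DMSO and incubate 23 h. Add CellTiter-Fluor, wait 1 h and read fluorescence.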

[2] = Nuclear factor erythroid 2-related factor 2/antioxidant responsive element (Nrf2/ARE) small molecule agonists: luciferase reporter gene qHTS assay in human keratinocytes (AID 1919969); note: nearly all actives have a fitted effect of over 35% in size
[3] = target: Gonadotropin-releasing hormone receptor (Homo sapiens) (UniProt P30968); assay: Human gonadotropin-releasing hormone receptor (GnRHR) small molecule agonists, calcium flux assay in GnRHR-HEK293 cells (AID 1920063); note: nearly all actives have a fitted effect of over 35% in size
Gonadotropin-releasing hormone receptor (Homo sapiens), sequence (P30968 whole entry, looked up): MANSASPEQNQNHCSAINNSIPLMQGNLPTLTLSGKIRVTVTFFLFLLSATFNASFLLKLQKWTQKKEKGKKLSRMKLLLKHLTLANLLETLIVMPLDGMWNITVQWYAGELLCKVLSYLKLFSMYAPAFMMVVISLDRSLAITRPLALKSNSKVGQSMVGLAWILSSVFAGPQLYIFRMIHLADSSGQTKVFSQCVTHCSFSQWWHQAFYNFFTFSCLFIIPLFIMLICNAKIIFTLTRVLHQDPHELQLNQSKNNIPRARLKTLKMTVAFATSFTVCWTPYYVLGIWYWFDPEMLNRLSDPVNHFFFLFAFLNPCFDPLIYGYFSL
In short: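 Cells: HEK293 stably expressing human GnRHR. Steps: overnight (18 h) culture, 1 h calcium dye loading at 37 C, compound addition, kinetic fluorescence read at 480/540 nm. Each compound tested at 15 concentrations in triplicate.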

[4] = target: KiSS-1 receptor (Homo sapiens) (UniProt Q969F8); assay: Human kisspeptin (KISS1R) small molecule agonists, calcium flux assay in KISS1R-HEK293 cells (AID 1920064; active = well fitted curve in the direction sought with a large enough effect in the repeat runs; an effect the other way counts as inactive or inconclusive)
KiSS-1 receptor (Homo sapiens), sequence (Q969F8 whole entry, looked up): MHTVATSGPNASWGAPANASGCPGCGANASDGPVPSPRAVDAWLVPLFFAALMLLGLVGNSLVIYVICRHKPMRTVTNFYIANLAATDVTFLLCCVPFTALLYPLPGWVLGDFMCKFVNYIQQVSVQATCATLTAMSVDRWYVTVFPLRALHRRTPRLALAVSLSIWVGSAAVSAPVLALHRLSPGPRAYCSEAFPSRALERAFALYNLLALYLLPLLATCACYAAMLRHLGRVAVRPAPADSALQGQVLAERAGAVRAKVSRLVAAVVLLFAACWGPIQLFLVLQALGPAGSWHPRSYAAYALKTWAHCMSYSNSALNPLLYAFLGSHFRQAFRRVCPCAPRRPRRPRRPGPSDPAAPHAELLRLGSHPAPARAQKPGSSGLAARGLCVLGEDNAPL
In short: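 Cells plated and incubated 18 h; dye added, 1 h at 37 C; compounds in DMSO pinned in; signal read at 480/540 nm every second for 3 min. Each compound tested at 15 concentrations in triplicate.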

[5] = p53 small molecule agonists, cell-based qHTS assay with human liver microsomes: qHTS cell viability counter screen (AID 1963579); note: nearly all actives have a fitted effect of over 45% in size
In short: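 Seed p53RE-bla cells at 4,000 per well; incubate 5 h at 37 C; add compound, human liver microsomes and NADPH; incubate 16 h at 37 C; add CellTiter-Glo; after 30 min at room temperature, read luminescence.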

[6] = p53 small molecule agonists, cell-based qHTS assay with rat liver microsomes: qHTS cell viability counter screen (AID 1963580); note: nearly all actives have a fitted effect of over 45% in size
In short: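 HCT-116 p53RE-bla, 4,000 cells/well, 5 h pre-incubation; cpd + rat liver microsomes 0.5 mg/mL + NADPH 0.5 mg/mL (final); 16 h, 37 C; CellTiter-Glo, 30 min RT; luminescence.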

[7] = p53 small molecule agonists, cell-based qHTS assay (AID 1963582; active = well fitted activation curve with a large enough effect in the signal ratio in the repeat runs, not every such curve was filed as active; the % refers to the signal ratio)
In short: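 Quantitative HTS in p53RE-bla cells: after a 5 h settling period, compounds delivered in DMSO were left on cells for 16 h at 37 C, and reporter induction was measured as fluorescence following 2 h substrate loading.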

[8] = target: 5-hydroxytryptamine receptor 2A (Homo sapiens) (UniProt P28223); assay: 5-hydroxytryptamine receptor 2A (HTR2A) small molecule antagonists, cell-based qHTS assay (AID 1963586); note: nearly all actives have a fitted effect of over 45% in size
5-hydroxytryptamine receptor 2A (Homo sapiens), sequence (P28223 whole entry, looked up): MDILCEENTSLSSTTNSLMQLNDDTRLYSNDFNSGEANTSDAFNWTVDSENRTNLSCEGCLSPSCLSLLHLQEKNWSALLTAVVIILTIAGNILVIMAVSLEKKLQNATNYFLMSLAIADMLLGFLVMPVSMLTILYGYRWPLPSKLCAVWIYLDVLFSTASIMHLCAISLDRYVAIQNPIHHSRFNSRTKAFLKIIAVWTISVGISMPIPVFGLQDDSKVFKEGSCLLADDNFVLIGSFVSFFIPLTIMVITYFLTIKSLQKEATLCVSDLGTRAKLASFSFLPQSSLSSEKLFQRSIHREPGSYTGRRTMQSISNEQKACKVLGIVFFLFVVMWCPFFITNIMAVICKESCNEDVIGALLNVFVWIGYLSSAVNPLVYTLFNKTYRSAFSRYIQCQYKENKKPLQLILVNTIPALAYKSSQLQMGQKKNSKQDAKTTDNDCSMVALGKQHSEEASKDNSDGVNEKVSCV
In short: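 Antagonist-mode intracellular calcium assay: DOI (4 nM) added after 5 min compound pre-incubation at room temperature to dye-loaded HTR2A-CHO cells. Fluorescence followed for 3 min, sampled every second.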

[9] = target: 5-hydroxytryptamine receptor 2A (Homo sapiens) (UniProt P28223); assay: 5-hydroxytryptamine receptor 2A (HTR2A) small molecule agonists, cell-based qHTS assay (AID 1963587); note: nearly all actives have a fitted effect of over 30% in size
In short: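 Kinetic calcium-flux fluorescence (2 min, 1 sec intervals) after compound addition in agonist mode. HTR2A-CHO cells were cultured 18 h, then dye-loaded 1 h at 37 C.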

[10] = target: Muscarinic acetylcholine receptor M1 (Homo sapiens) (UniProt P11229); assay: Cholinergic receptor muscarinic 1 (CHRM1) small molecule antagonists, cell-based qHTS assay (AID 1963588); note: nearly all actives have a fitted effect of over 40% in size
Muscarinic acetylcholine receptor M1 (Homo sapiens), sequence (P11229 whole entry, looked up): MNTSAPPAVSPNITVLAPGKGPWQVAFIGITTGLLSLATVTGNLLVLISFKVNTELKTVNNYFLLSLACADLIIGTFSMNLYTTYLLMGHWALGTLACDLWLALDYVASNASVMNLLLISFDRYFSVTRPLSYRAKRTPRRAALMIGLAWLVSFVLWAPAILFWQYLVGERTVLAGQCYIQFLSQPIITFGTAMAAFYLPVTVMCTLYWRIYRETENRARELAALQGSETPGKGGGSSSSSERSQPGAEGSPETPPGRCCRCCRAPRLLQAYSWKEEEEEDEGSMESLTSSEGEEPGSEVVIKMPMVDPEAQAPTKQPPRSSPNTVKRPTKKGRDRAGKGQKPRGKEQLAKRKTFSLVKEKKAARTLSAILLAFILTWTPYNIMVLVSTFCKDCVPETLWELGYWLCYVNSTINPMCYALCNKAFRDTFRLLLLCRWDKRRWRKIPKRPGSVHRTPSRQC
In short: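 CHRM1-CHO calcium-flux assay, antagonist mode. Cells were seeded 18 h, dye-loaded 1 h at 37 C and given compound for 5 min at RT, then acetylcholine was added at 50nM. FDSS fluorescence was read 3 min; 15 concentrations, three runs.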

[11] = target: Muscarinic acetylcholine receptor M1 (Homo sapiens) (UniProt P11229); assay: Cholinergic receptor muscarinic 1 (CHRM1) small molecule agonists, cell-based qHTS assay (AID 1963589); note: nearly all actives have a fitted effect of over 35% in size
In short: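 Agonist-mode qHTS in CHO cells stably carrying human muscarinic M1. Intracellular calcium is tracked by fluorescence every second after compound transfer; each compound runs at 15 concentrations in three independent runs.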

[12] = cAMP Responsive Elements (CRE) small molecule agonists, cell-based qHTS assay (AID 1963590)
In short: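 Agonist mode qHTS in CRE-bla HEK 293T cells: compounds dosed from DMSO for 3 h at 37 C/5% CO2, followed by LiveBLAzer B/G FRET substrate for 2 h at room temperature.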

[13] = cAMP Responsive Elements (CRE) small molecule antagonists, cell-based qHTS assay (AID 1963591; active = well fitted inhibition curve with a large enough effect in the signal ratio in the repeat runs, not every such curve was filed as active; the % refers to the signal ratio)
In short: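 Antagonist mode: test compounds are co-incubated with the adenylyl cyclase activator NKH477 (0.25 uM final) on CRE-bla HEK293T cells for 3 h at 37 °C, followed by LiveBLAzer substrate loading.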

[14] = target: Beta-2 adrenergic receptor (Homo sapiens) (UniProt P07550); assay: Adrenergic beta2 receptor (ADRB2) small molecule agonists, cell-based qHTS assay (AID 1963593);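 note: CHO cells stably overexpressing human ADRB2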
Beta-2 adrenergic receptor (Homo sapiens), sequence (P07550 whole entry, looked up): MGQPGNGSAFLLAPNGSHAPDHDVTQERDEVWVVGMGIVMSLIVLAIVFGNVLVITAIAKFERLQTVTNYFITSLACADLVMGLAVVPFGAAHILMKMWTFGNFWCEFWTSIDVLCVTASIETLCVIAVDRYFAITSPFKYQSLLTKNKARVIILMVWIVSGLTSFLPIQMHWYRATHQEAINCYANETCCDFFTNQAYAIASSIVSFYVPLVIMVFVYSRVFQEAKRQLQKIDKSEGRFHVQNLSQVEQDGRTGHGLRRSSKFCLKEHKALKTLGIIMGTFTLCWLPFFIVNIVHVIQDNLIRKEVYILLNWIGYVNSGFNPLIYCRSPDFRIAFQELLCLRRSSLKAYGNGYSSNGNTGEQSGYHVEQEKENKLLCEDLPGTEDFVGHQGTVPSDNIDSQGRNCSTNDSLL
In short: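 CHO cells stably over-expressing ADRB2 were plated overnight at 37C, then dosed with compounds plus a stimulation mix containing 100uM IBMX and 25uM Ro-20-1724 for 0.5hr at room temperature. cAMP was measured by HTRF competition, 1hr.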

[15] = target: D(2) dopamine receptor (Homo sapiens) (UniProt P14416); assay: Dopamine D2 receptor (DRD2) small molecule agonists, cell-based qHTS assay (AID 1963594); note: nearly all actives have a fitted effect of over 35% in size
D(2) dopamine receptor (Homo sapiens), sequence (P14416 whole entry, looked up): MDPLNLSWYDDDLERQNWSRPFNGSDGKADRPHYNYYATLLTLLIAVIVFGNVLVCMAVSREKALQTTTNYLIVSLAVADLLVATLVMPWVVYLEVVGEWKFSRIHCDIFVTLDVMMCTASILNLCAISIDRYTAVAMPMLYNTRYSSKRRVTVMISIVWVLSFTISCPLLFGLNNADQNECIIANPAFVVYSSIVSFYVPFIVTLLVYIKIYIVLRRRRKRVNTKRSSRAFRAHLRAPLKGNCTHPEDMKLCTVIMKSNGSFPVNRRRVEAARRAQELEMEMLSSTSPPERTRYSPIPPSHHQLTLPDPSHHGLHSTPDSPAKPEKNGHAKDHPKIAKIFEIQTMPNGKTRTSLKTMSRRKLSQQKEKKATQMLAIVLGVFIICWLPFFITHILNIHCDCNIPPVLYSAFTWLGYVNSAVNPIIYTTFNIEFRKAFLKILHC
In short: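 cAMP accumulation in DRD2-HEK293 cells measured by HTRF after 1 h detection; compounds added 10 min before NKH477 (200nM […]) forskolin-analogue stimulation, 30 min at room temperature, with Ro20-1724 present at 0.1 mM final.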

[16] = target: D(2) dopamine receptor (Homo sapiens) (UniProt P14416); assay: Dopamine D2 receptor (DRD2) small molecule antagonists, cell-based qHTS assay (AID 1963595; active = well fitted inhibition curve with a large enough effect in the signal ratio in the repeat runs, with a control signal flat; the % refers to the signal ratio)
In short: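 HTRF cAMP read-out at 665 and 620 nm emission (340 nm excitation). Antagonist mode: compounds were tested against 12 nM quinpirole in DRD2-HEK293 cells, with 200 nM NKH477 raising cAMP and 0.1 mM Ro20-1724 blocking its breakdown.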

[17] = p53 small molecule agonists, cell-based qHTS assay with human liver microsomes (AID 1963577)
In short: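 Cells carrying a p53-responsive bla reporter were rested 5 h (37 C, 5% CO2) before compound transfer. Human liver microsomes plus NADPH, 0.5 mg/mL final apiece, supplied metabolism during the 16 h 37 C exposure.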

[18] = p53 small molecule agonists, cell-based qHTS assay with rat liver microsomes (AID 1963578)
In short: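 Fluorescence from a beta-lactamase reporter under a p53 response element was measured after cells had been incubated 16 h at 37 C with test compound and rat liver microsomes plus NADPH (0.5 mg/mL final each).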

[19] = p53 small molecule agonists, cell-based qHTS assay: qHTS cell viability counter screen (AID 1963581); note: nearly all actives have a fitted effect of over 45% in size
In short: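 Cells: HCT-116 with p53 response element-driven beta-lactamase. Treatment: 16 h, 37 C, compounds in DMSO. Read: CellTiter-Glo luminescence after 30 min RT.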

[20] = target: Beta-2 adrenergic receptor (Homo sapiens) (UniProt P07550); assay: Adrenergic beta2 receptor (ADRB2) small molecule antagonists, cell-based qHTS assay (AID 1963592); note: series mostly up to about 92 µM; nearly all actives have a fitted effect of over 50% in size
In short: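 Cells (CHO, stable ADRB2 overexpression) incubated 18-20hr at 37C; compounds added from DMSO; agonist mix (1nM isoproterenol, 100uM IBMX, 25uM Ro-20-1724) added; 0.5hr RT; d2-cAMP and anti-cAMP-cryptate added; 1hr RT; 665/615 nm read.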
% is set by controls: 0 for no effect and ±100 for the full control effect.

CN1CCOC(c2ccccc2)c2ccccc2C1 (stereo unspecified)
inactive: Potency [1] | Potency [2] | Potency [3] | outcome [4] | Potency [5] | Potency [6] | Potency [7] | Potency [8] | Potency [9] | Potency [10] | Potency [11] | Potency [12] | Potency [13] | Potency [14] | Potency [15] | Potency [16]

O=S(O)O
inactive: activity change, negative = cytotoxicity [1] -0.591% [at 19 µM] | activity, positive = activation [2] -3.64% [at 19 µM] | activity change [3] -0.296% [at 11.8 µM, active compounds read high] | activation [4] -3.75% [at 15.8 µM] | activation [17] 4.55% [at 13.5 µM] | activation [18] -0.532% [at 13.6 µM] | activity change, negative = cytotoxicity [5] -0.784% [at 13.5 µM] | activity change, negative = cytotoxicity [6] 11.9% [at 13.5 µM] | activity change, negative = cytotoxicity [19] 16.3% [at 13.5 µM] | activation [7] 0.538% [at 13.5 µM] | activity, negative = inhibition [8] -15% [at 12.7 µM] | activation [9] 4.7% [at 15.9 µM] | activity, negative = inhibition [10] 27.3% [at 12.6 µM] | activation [11] 0.709% [at 15.8 µM] | activation [12] 1.33% [at 19 µM] | activity change, negative = inhibition [13] 0.0539% [at 18.9 µM] | Potency [14] | activation [15] 2.66% [at 19 µM] | activity change, negative = inhibition [16] -0.433% [at 18.9 µM]

CC(C)(C)c1nnc(NS(=O)(=O)c2ccccc2)s1
inactive: Potency [1] | Potency [2] | Potency [3] | outcome [4] | Potency [17] | Potency [18] | Potency [5] | Potency [6] | Potency [19] | Potency [7] | Potency [9] | Potency [11] | Potency [12] | Potency [13] | Potency [20] | Potency [16]

Reference: PubChem BioAssay (Tox21)
